Results: PubChem BioAssay (NCI)
About 83,000 compounds went through this panel and 20% of them were active in at least one assay; those are over-represented in the sample as a whole.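 Step 1: grow cells in 96-well plates. Step 2: add test compound at a single concentration. Step 3: incubate 48 h. Step 4: record percent growth.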 A number with no mark means an inactive call. Activity calls are given as the source filed them. The calls were made as follows: active = growth percent below 10; inactive = the rest.

The molecules below were run on KM12 colon (assay: NCI-60 one-dose screen, 48 h (100 = growth as untreated, 0 = no growth, -100 = all killed)). Conditions: 10 µM unless noted.

Compound	growth
C=C1C(=O)O[C@H]2[C@H]1CC/C(COC(=O)/C=C\C(=O)O)=C\CC[C@@]1(C)O[C@@H]21	106%
CCCCC1CCc2cccc3c(SCC(=O)N(C)c4ccc(Cl)cc4)cc[n+]1c23 (stereo not given)	108%
O=C(c1nc2ccccc2[nH]1)C1C(c2cccc([N+](=O)[O-])c2)C2CC3CCCCC3N2[C@@]12C(=O)Nc1cc(Cl)ccc12 (stereo not given in full)	32.5%
O=C1/C(=C/c2ccc(O)cc2)COc2ccc(O)cc21	64.7%
O=C1/C(=C/c2ccc(O)cc2)COc2ccc(O)c(O)c21	19.8%
COc1cc2nc(NC3CCCC3)nc(NC3CCN(C(C)C)CC3)c2cc1OC	79.2%
Cc1ccccc1CNC(=O)C1CN(c2ccc(Cl)cc2)N(c2ccc(Cl)cc2)C1=O (stereo not given)	87.2%
COc1cc(C2CC(c3ccc(Nc4nc(NCCO)nc(N5CCOCC5)n4)cc3)=NN2c2cc(Cl)cc(Cl)c2)cc(OC)c1OC (stereo not given)	37.6%
O=C(c1nc2ccccc2[nH]1)C1C(c2ccc([N+](=O)[O-])cc2)C2CC3CCCCC3N2[C@@]12C(=O)Nc1cc(Cl)ccc12 (stereo not given in full)	29.1%
O=C(Cn1cc(COc2ncnc3c2cnn3-c2ccccc2)nn1)Nc1cccc2ccccc12	93.8%
CN1C(=O)N(C)C2Nn3c(s/c(=C\c4ccc(Cl)cc4Cl)c3=O)=NC21 (stereo not given)	28.7%
O=Cc1cc2ccccc2nc1Nc1nccs1	56.2%
O=C1/C(=C/c2cccc(O)c2)COc2ccc(O)cc21	20.9%
COc1cc2nc(NC3CCC3)nc(NC3CCN(C(C)C)CC3)c2cc1OC	62.9%
O=C(c1nc2ccccc2[nH]1)C1[C@@H](c2cccc(O)c2)C2CC3CCCCC3N2[C@@]12C(=O)Nc1cc(Cl)ccc12 (stereo not given in full)	34.9%
CCN1C(=O)N(c2ccccc2)C2NN=c3s/c(=C4\C(=O)N(C(C)C)c5ccccc54)c(=O)n3C21 (stereo not given)	14.5%
Cc1sc2ncn(CC(=O)Nc3ccc(S(N)(=O)=O)cc3)c(=O)c2c1C	102%
COC(=O)c1c2c(c(C)[n+]([O-])c1C)C(=O)C(NCc1ccc(F)c(F)c1)=CC2=O	10.4%

Compound	growth
CNCCNc1nc2ccccc2c2c(=O)c3cccc(OC)c3sc12	-47.9% (active)
CNCCNc1nc2ccccc2c2c(=O)c3cccc(C)c3sc12	-29.9% (active)
COc1cc(/C=C2\Oc3cc(OCCCN4CCCC4)ccc3C2=O)cc(OC)c1	26.3%
COC(=O)[C@H](NC(=O)C1(C)CCC[C@]2(C)[C@H]3C[C@H]4C(C(C)C)=C[C@]3(CC[C@@H]12)[C@@H]1C(=O)CCC(=O)[C@@H]14)C(C)C (stereo not given in full)	105%
COc1cc(/C=C2\CN(C)C/C(=C\c3cc(CN4CCCCC4)c(O)c(OC)c3)C2=O)cc(CN2CCCCC2)c1O	5.98% (active)
O=S(=O)(Nc1ncccn1)c1ccc(NC2Nc3nc4ccccc4nc3S2)cc1 (stereo not given)	106%
O=C1CCC(N2C(=O)c3cccc(NCCCCCCOc4ccc(Nc5nccc(Nc6ccccc6)n5)cc4)c3C2=O)C(=O)N1 (stereo not given)	88.5%
Cc1c(-c2csc(-n3nc(C(F)(F)F)cc3C(F)(F)F)n2)no[n+]1[O-]	104%
O=C(NCc1ccccc1)C1CN(c2ccc(Cl)cc2)N(c2ccc(Cl)cc2)C1=O (stereo not given)	59.8%
c1ccc2c(c1)oc1cc3sccc3nc12	108%
CCCCC1COc2cccc3c2N1C=C/C3=C\C(=O)N(C)c1ccccc1 (stereo not given)	65.2%
COc1cc(/C=C/C(=O)c2ccc(Nc3nc(NCCO)nc(N4CCOCC4)n3)cc2)cc(OC)c1OC	7.4% (active)
Cc1cccc2c(=O)c3c(sc12)c(NCCCNCCO)nc1ccccc13	33.6%
COc1cc(/C=C2\CN(C)C/C(=C\c3cc(CN4CCCC4)c(O)c(OC)c3)C2=O)cc(CN2CCCC2)c1O	48.3%
O=C(/C=C/c1ccc(C(F)(F)F)cc1)c1ccc(Nc2nc(NCCO)nc(N3CCOCC3)n2)cc1	-32.2% (active)
NCCOc1ccccc1/C=C1\c2ccccc2-c2ccc([N+](=O)[O-])cc21	-59.9% (active)
O=C(/C=C/c1ccc(F)cc1)c1ccc(Nc2nc(NCCO)nc(Nc3ccc(Cl)cc3)n2)cc1	25.5%
